Our source for the Potency, PLD induction and outcome values is PubChem BioAssay (Tox21).

Experiment [1] can be described thus: qHTS assay to identify small molecule antagonists of the estrogen receptor alpha (ER-alpha) signaling pathway using the BG1 cell line in the presence of 0.1 nM 17-beta-estradiol - cell viability counter screen (AID 1259241). Note: nearly all actives have a fitted effect of over 40% in size. Note: potency is the fitted concentration of half-maximal effect. In short, it runs like this:
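VM7Luc4E2, 4,000 cells/well, phenol red-free medium + 10% charcoal-stripped FBS; 24 hr plating; cpd + 0.1 nM E2 final, 22 hr 37C/5% CO2; CellTiter-Fluor 30 min, fluorescence.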
In general terms: qHTS replaces the single test concentration by a dilution series.

The nature of experiment [2]: qHTS assay to identify small molecule antagonists of the androgen receptor (AR) signaling pathway using the MDA cell line in the presence of 0.5 nM R1881 - cell viability counter screen (AID 1259242). Note: nearly all actives have a fitted effect of over 45% in size. Note: potency is the fitted concentration of half-maximal effect. In short, it runs like this: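 Fluorescence from CellTiter-Fluor, which reports protease activity of live cells, was read 30 min after reagent addition to MDA-kb2 cells that had been incubated 16 hr with compound and 0.5 nM R1881.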

For experiment [3], the target named is Androgen receptor (Homo sapiens) (UniProt P10275). Put plainly: qHTS assay to identify small molecule antagonists of the androgen receptor (AR) signaling pathway using the MDA cell line in the presence of 0.5 nM R1881 (AID 1259243). Note: nearly all actives have a fitted effect of over 50% in size. Note: potency is the fitted concentration of half-maximal effect. In short, it runs like this: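 Inhibition of R1881 (0.5 nM final) induced reporter signal was measured in human MDA-kb2 cells; note the MMTV promoter also responds to GR. Exposure lasted 16 hr at 37C.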

The target of experiment [4] is Estrogen receptor (Homo sapiens) (UniProt P03372). Put plainly: qHTS assay to identify small molecule antagonists of the estrogen receptor alpha (ER-alpha) signaling pathway using the BG1 cell line in the presence of 0.1 nM 17-beta-estradiol (AID 1259244). Note: nearly all actives have a fitted effect of over 50% in size. Note: potency is the fitted concentration of half-maximal effect. Put shortly: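 Quantitative high-throughput screen in VM7Luc4E2 cells: compound plus 0.1 nM E2 (final), 22 h, 37C, 5% CO2; ONE-Glo added, 30 min room temperature, luminescence measured.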

Experiment [5] can be described thus: qHTS assay to identify small molecule phospholipidosis (PLD) inducers (AID 1259344; active = well fitted curve in the direction sought with a large enough effect; an effect the other way counts as inactive or inconclusive). In short, it runs like this:
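Quantitative HTS in HepG2: compound plus LipidTOX Red dye for 24 h, paraformaldehyde fixation with Hoechst 33342, widefield high-content imaging; amiodarone as positive and DMSO as negative control.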

The nature of experiment [6]: qHTS assay to identify small molecule HDAC inhibitors (AID 1259364). Note: top concentration of the series differs between compounds; nearly all actives have a fitted effect of over 45% in size. Put shortly:
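Endogenous HDAC class I/II activity was measured in wild-type HCT-116 cells by HDAC-Glo luminescence after 2 h compound treatment.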

Experiment [7] can be described thus: qHTS assay to identify small molecule HDAC inhibitors - cell viability counter screen (AID 1259365). Note: nearly all actives have a fitted effect of over 50% in size. Note: potency is the fitted concentration of half-maximal effect. In short, it runs like this:
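Luminescence from CellTiter-Glo, developed 30min at room temperature, reports viability of wild-type HCT-116 cells treated 2hr with compounds at 37 C and 5% CO2 after overnight plating.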

Experiment [8] is described as follows: qHTS assay to identify small molecule agonists of the sonic hedgehog signaling (Shh) pathway - cell viability counter screen (AID 1259366). Note: nearly all actives have a fitted effect of over 50% in size. Note: potency is the fitted concentration of half-maximal effect. Put shortly: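 Cytotoxicity counter screen run in the same wells as the Shh reporter assay. NIH/3T3 cells carrying a Gli1 response element–driven luciferase were treated with DMSO-dissolved compounds for 24hr, and live-cell protease activity was measured with CellTiter-Fluor.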

Experiment [9] can be described thus: qHTS assay to identify small molecule antagonists of the sonic hedgehog signaling (Shh) pathway - cell viability counter screen (AID 1259367). Note: nearly all actives have a fitted effect of over 55% in size. Note: potency is the fitted concentration of half-maximal effect. In short, it runs like this:
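Seed 3T3 Gli1-Luc cells at 2,000 per well; incubate 4 hr; add compound in DMSO, then conditioned medium; incubate at 37C with 5% CO2; add CellTiter-Fluor after 23 hr; read fluorescence 1 hr later.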

The nature of experiment [10]: qHTS assay to identify small molecule agonists of the sonic hedgehog signaling (Shh) pathway (AID 1259368; calls by dose curve;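 note: NIH/3T3-derived 3T3Gli1-Luc cells carrying a stable Gli1-driven firefly luciferase reporter; series mostly up to about 92 µM; nearly all actives have a fitted effect of over 15% in size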). Put shortly:
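Luminescent signal was taken as a measure of Gli1-controlled luciferase expression in stably transfected NIH/3T3-derived cells that had been treated for 24 hr with compounds delivered in DMSO.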

A short description of experiment [11]: qHTS assay to identify small molecule agonists of the androgen receptor (AR) signaling pathway in the presence of an antagonist - cell viability counter screen (AID 1259379). Note: nearly all actives have a fitted effect of over 25% in size. Note: potency is the fitted concentration of half-maximal effect. Put shortly:
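In MDA-kb2 cells (human breast carcinoma, MMTV-luciferase), compounds at 15 concentrations plus 3.0uM nilutamide; 16 hr, 37C, 0% CO2; CellTiter-Fluor fluorescence read for viability.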

A short description of experiment [12]: qHTS assay to identify small molecule agonists of the estrogen receptor beta (ER-beta) signaling pathway - cell viability counter screen (AID 1259380). Note: nearly all actives have a fitted effect of over 30% in size. Note: potency is the fitted concentration of half-maximal effect. In short, it runs like this:
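Viability of ER-beta-UAS-bla HEK293T cells was determined by CellTiter-Glo luminescence following 16 hr treatment with test compounds at 37C.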

For experiment [13], the target named is Androgen receptor (Homo sapiens) (UniProt P10275). Put plainly: qHTS assay to identify small molecule agonists of the androgen receptor (AR) signaling pathway in the presence of an antagonist (AID 1259381; calls by dose curve; note: nearly all actives have a fitted effect of over 15% in size). Put shortly: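 Here, 15-concentration compound series were pin-transferred onto MDA-kb2 MMTV-luciferase cells already dosed with nilutamide (3.0uM final). After 16hr at 37C, ONE-Glo was added and luminescence read 30min later at room temperature.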

A short description of experiment [14]: qHTS assay to identify small molecule antagonists of the estrogen receptor beta (ER-beta) signaling pathway - cell viability counter screen (AID 1259382). Note: nearly all actives have a fitted effect of over 55% in size. Note: potency is the fitted concentration of half-maximal effect. In short, it runs like this: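 Tox21 10K library tested in qHTS format on ER-beta-bla HEK293T cells stimulated with 1nM E2; 16 hr treatment at 37C. Same-well CellTiter-Glo luminescence served as the cell viability measure.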

Experiment [15] deals with Estrogen receptor (Homo sapiens) (UniProt P03372). Put plainly: qHTS assay to identify small molecule agonists of the estrogen receptor alpha (ER-alpha) signaling pathway in the presence of an antagonist (AID 1259383; calls by dose curve; note: top concentration of the series differs between compounds; nearly all actives have a fitted effect of over 15% in size). Put shortly:
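In VM7Luc4E2 cells, 4,000 per well, compounds at 15 concentrations were co-incubated 22hr at 37C with 10.0nM final ICI-182,780. Luminescence from the stably transfected 4×ERE-luciferase reporter was recorded 30min after ONE-Glo addition.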

Experiment [16] has as its target Estrogen receptor beta (Homo sapiens) (UniProt Q92731). Put plainly: qHTS assay to identify small molecule antagonists of the estrogen receptor beta (ER-beta) signaling pathway (AID 1259378; active = well fitted inhibition curve with a large enough effect in the signal ratio in the repeat runs, not every such curve was filed as active; the % refers to the signal ratio; note: potency is the fitted concentration of half-maximal effect). In short, it runs like this: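 ER-beta-UAS-bla HEK293T cells in 2% charcoal-stripped FBS medium treated with compound plus 1nM final 17-beta-estradiol for 16 hr at 37C. Beta-lactamase reporter read by FRET substrate fluorescence after 2 hours at room temperature.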

Experiment [17] in a line: qHTS assay to identify small molecule agonists or antagonists of the thyroid stimulating hormone receptor (TSHR) signaling pathway - wild type cell line counter screen (AID 1259384; calls by dose curve). In short, it runs like this: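 Wild-type Hek293 cells, 800/well, 18 h at 37C, then compound with Ro20-1724 for 30 min RT. cAMP by HTRF (cAMP-d2/anti-cAMP cryptate), 1 h RT, fluorescence read. 15 concentrations, triplicates.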

Experiment [18] addresses Thyrotropin receptor (Homo sapiens) (UniProt P16473). In words: qHTS assay to identify small molecule antagonists of the thyroid stimulating hormone receptor (TSHR) signaling pathway (AID 1259385; calls by dose curve; note: nearly all actives have a fitted effect of over 20% in size). In short, it runs like this: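 TSHR-HEK293 cells (800/well) plated 18 h, then compounds with Ro20-1724 and TSH at 1.5 ng/mL final, 30 min at room temperature. cAMP quantified by HTRF (cAMP-d2/anti-cAMP-cryptate, 1 h); 15 concentrations in triplicate.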

A short description of experiment [19]: qHTS assay to identify small molecule antagonists of the sonic hedgehog signaling (Shh) pathway (AID 1259369; calls by dose curve; note: nearly all actives have a fitted effect of over 45% in size; note: potency is the fitted concentration of half-maximal effect). Put shortly:
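Screening used 3T3Gli1-Luc cells at 2,000 per well, compounds delivered in DMSO, and conditioned medium as agonist stimulus; plates incubated 24hr at 37 C and 5% CO2 before a 30min luciferase step.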

Experiment [20] addresses Estrogen receptor beta (Homo sapiens) (UniProt Q92731). Put plainly: qHTS assay to identify small molecule agonists of the estrogen receptor beta (ER-beta) signaling pathway (AID 1259377; active = well fitted activation curve with a large enough effect in the signal ratio in the repeat runs, not every such curve was filed as active; the % refers to the signal ratio). Put shortly:
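HEK293T ER-beta-UAS-bla; 2% charcoal-stripped FBS; cells pre-incubated 6 hr, compound 16 hr, 37C/5% CO2; LiveBLAzer B/G FRET substrate 2 h RT; fluorescence intensity read.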

A number with no mark means an inactive call. Records with an inconclusive call do not appear. Calls of active or inactive are those of the source. Unless noted, calls come from the whole dose curve; as a rule, active = well fitted curve in the direction sought with a large enough effect in the repeat runs; inconclusive = weak or mixed curves; inactive = no such curve, though single readings can be large; an effect the other way counts as inactive or inconclusive.
% is set by controls: 0 for no effect and ±100 for the full control effect.

Androgen receptor (Homo sapiens), sequence (P10275 whole entry, looked up): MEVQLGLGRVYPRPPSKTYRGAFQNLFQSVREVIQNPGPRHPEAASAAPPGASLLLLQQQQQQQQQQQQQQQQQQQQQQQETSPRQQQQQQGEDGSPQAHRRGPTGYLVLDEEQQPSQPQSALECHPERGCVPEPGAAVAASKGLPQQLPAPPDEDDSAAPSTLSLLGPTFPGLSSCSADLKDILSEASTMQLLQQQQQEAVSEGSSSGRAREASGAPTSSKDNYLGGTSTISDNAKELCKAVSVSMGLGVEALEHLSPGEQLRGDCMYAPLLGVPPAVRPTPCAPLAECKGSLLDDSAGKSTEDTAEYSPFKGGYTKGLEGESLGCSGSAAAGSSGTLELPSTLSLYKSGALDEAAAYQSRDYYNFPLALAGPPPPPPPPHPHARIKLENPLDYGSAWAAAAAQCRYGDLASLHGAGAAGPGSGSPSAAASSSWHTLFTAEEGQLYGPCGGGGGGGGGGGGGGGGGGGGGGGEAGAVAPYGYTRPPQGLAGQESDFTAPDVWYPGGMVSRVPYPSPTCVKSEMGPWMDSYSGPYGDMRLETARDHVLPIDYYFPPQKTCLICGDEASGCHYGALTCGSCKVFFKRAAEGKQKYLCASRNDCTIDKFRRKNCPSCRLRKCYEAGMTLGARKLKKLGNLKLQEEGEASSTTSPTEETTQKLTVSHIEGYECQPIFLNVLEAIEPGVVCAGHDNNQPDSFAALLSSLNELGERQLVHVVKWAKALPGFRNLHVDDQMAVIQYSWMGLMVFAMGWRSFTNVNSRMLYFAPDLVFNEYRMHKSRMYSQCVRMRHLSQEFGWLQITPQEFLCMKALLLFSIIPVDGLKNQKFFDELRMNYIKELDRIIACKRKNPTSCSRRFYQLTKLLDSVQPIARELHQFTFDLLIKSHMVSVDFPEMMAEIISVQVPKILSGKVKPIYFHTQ
Estrogen receptor beta (Homo sapiens), sequence (Q92731 whole entry, looked up): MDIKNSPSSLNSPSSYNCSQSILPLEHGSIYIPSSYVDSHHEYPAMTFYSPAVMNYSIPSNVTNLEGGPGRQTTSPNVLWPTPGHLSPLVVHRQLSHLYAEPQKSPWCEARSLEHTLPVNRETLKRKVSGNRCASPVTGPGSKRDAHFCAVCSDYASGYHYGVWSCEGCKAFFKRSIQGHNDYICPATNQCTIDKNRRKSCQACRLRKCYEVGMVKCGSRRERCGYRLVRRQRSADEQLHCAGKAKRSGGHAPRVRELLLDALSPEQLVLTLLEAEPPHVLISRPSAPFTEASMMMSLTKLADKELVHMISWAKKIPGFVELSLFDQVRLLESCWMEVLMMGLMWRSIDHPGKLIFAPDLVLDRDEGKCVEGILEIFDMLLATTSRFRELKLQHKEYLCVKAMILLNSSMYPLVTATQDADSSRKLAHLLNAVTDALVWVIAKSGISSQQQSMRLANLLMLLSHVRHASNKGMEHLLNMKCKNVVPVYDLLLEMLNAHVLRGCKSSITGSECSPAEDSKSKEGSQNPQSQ
Estrogen receptor (Homo sapiens), sequence (P03372 whole entry, looked up): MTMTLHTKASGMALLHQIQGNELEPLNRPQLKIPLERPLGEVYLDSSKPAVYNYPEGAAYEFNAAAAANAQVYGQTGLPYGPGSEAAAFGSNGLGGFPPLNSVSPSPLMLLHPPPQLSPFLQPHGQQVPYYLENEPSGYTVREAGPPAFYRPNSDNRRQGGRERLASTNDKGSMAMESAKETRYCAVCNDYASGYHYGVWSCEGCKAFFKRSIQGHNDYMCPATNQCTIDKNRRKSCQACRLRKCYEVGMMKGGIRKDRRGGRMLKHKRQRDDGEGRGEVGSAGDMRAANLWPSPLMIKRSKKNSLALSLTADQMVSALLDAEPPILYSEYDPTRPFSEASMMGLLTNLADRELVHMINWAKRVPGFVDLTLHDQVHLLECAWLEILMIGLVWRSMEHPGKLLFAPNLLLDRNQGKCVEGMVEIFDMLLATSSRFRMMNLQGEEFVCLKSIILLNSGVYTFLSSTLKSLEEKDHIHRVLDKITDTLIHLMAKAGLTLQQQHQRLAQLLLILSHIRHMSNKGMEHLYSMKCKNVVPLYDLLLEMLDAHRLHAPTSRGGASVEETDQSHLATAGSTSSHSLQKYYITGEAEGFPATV
Thyrotropin receptor (Homo sapiens), sequence (P16473 whole entry, looked up): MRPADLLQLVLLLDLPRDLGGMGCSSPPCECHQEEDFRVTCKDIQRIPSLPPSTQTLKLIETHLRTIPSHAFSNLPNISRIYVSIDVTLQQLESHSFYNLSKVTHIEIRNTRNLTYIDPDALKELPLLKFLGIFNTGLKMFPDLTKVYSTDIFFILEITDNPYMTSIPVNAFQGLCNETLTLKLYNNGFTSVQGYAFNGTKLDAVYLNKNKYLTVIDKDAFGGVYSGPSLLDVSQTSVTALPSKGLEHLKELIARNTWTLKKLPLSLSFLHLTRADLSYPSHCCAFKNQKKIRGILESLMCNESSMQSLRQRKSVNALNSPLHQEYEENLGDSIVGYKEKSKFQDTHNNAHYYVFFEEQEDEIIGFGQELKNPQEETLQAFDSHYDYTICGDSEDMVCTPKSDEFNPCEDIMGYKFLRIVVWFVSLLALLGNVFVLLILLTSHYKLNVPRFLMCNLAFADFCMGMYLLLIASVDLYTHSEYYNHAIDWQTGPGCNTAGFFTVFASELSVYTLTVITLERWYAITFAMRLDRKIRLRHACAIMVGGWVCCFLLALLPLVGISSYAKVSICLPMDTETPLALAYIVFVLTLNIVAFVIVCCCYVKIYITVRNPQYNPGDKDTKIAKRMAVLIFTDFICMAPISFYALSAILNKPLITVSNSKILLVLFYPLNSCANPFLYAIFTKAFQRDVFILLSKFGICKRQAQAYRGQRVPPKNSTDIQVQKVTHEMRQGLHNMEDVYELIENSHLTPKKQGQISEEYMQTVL

For the molecule `CCCCC(CC)CN=C(N)NC(N)=NCCCCCCN=C(N)NC(N)=NCC(CC)CCCC` (stereo not given), the Potency in experiment [1] was 29.8 µM (active); in [2], 18.8 µM (active); in experiment [3] it was 11.9 µM (active); in experiment [4], 21.1 µM (active); in experiment [7], 29.8 µM (active); in experiment [8] it was 23.7 µM (active). Besides, the Potency is 21.1 µM (active) in [9], 18.8 µM (active) in [11], 23.7 µM (active) in experiment [12] and 13.3 µM (active) in experiment [14]. Moreover, the Potency entry in experiment [5], in [6], in experiment [10], in experiment [13] and in experiment [15] was “inactive” each time.
As to `CC(C)(C)C(=O)OCOC(=O)C1N2C(=O)CC2S(=O)(=O)C1(C)C` (stereo not given), the Potency entry in experiment [1], in experiment [2], in [3], in experiment [4], in experiment [6] and in experiment [7] was “inactive” throughout. Further, the Potency result in experiment [8], in [9], in experiment [10], in experiment [11], in [13] and in experiment [14] was “inactive” throughout. The Potency result in experiment [15] and in experiment [18] was “inactive” in each case. Further, in experiment [5], the PLD induction is 3.21% [at 0.0123 µM]. In addition, in [16], the Potency is 10.6 µM (active). For the same molecule, the call in [17] was inactive.
As for `Cc1cc(O)c2ccccc2c1O`, the Potency in experiment [1] is 29.8 µM (active); in experiment [2] it was 18.8 µM (active); in [3], 11.9 µM (active); in experiment [4] it was 13.3 µM (active); in [8], 5.31 µM (active); in [9], 13.3 µM (active). Besides, the Potency in experiment [19] was 13.3 µM (active); in experiment [11], 26.6 µM (active); in experiment [12] it was 13.3 µM (active); in [14], 23.7 µM (active). The Potency result in experiment [5], in experiment [10], in experiment [13] and in experiment [15] was “inactive” each time. For the same molecule, in [17], the call was inactive.
In the case of `NC(=O)NS(=O)(=O)c1ccc(N)cc1`, the Potency result in experiment [1], in experiment [2], in experiment [4], in experiment [5], in experiment [6] and in experiment [7] was “inactive” each time. Moreover, the Potency result in experiment [8], in experiment [9], in experiment [10], in [19], in [20] and in experiment [16] was “inactive” each time. The Potency result in experiment [11], in experiment [12], in experiment [14] and in experiment [15] was “inactive” throughout. In experiment [17], the call was inactive.
Consider `CC(=O)OCC(C)OC(C)=O` (stereo not given), for which the Potency result in [1], in [2], in experiment [4], in [6], in experiment [7] and in experiment [8] was “inactive” each time. In addition, the Potency result in experiment [9], in experiment [10], in [20], in experiment [16], in [11] and in experiment [12] was “inactive” in each case. Also, the Potency entry in [14], in experiment [15] and in [18] was “inactive” throughout. In experiment [19], the Potency is 68.6 µM (active). The molecule was classed as inactive in experiment [17].
In the case of `CCCN(CCC)c1c([N+](=O)[O-])cc(C(F)(F)F)c(N)c1[N+](=O)[O-]`, the Potency in experiment [1] is 60.9 µM (active); in experiment [2] it was 60.9 µM (active); in experiment [4] it was 54.3 µM (active); in experiment [7], 60.9 µM (active); in experiment [8], 48.4 µM (active); in experiment [9] it was 60.9 µM (active). Besides, the Potency is 21.6 µM (active) in [19], 60.9 µM (active) in experiment [11], 21.6 µM (active) in [12] and 30.5 µM (active) in experiment [14]. In addition, the Potency entry in experiment [6], in [10] and in experiment [15] was “inactive” each time. Besides, the molecule was called inactive in [17].
